# From PubChem BioAssay
# Calls of active or inactive are those of the source.
# Experiments:
# [1] = compound effects on differentiated 3T3-L1 adipocyte viability – cell-based, 3T3-L1 adipocytes, calcein-AM fluorescence, 48 h, basal, profiling panel (AID 1163); conditions: 3T3-L1 adipocytes viability, higher = more signal
# [2] = compound effects on hepatocellular carcinoma cell viability – HepG2, calcein-AM fluorescence, 48 h, basal, profiling panel (AID 1164); conditions: higher = more signal
# [3] = compound effects on multiple myeloma cell viability – MM1S, calcein-AM fluorescence, 48 h, basal, profiling panel (AID 1165); conditions: higher = more signal
# [4] = calcein-AM signal in unstimulated myeloma cells – cell-based, calcein-AM fluorescence, 48 h, PK04 Diversity Set, profiling panel (AID 1166); conditions: RPMI8226 myeloma viability, higher = more signal;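 also: cells grown under basal conditions without added stimulus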
# [5] = JC-1 mitochondrial signal, unstimulated HepG2 cells – cell-based, JC-1 fluorescence, 24 h, 100 nL compound, profiling panel (AID 1167); conditions: HepG2 mitochondrial potential, higher = more signal
# [6] = JC-1 mitochondrial signal, unstimulated adipocytes – cell-based, JC-1 fluorescence, 3T3-L1 adipocytes, 24 h, 100 nL compound, profiling panel (AID 1168); conditions: JC-1 mitochondrial fluorescence, higher = more signal, called active from +8 up or from −8 down
# [7] = JC-1 mitochondrial signal, unstimulated myeloma cells – cell-based, JC-1 fluorescence, RPMI8226, 24 h, 100 nL compound, profiling panel (AID 1169); conditions: JC-1 mitochondrial potential fluorescence, higher = more signal
# [8] = JC-1 mitochondrial signal, unstimulated MM1S myeloma – cell-based, JC-1 fluorescence, 24 h, 100 nL compound, profiling panel (AID 1170); conditions: MM1S mitochondrial potential, higher = more signal
# [9] = resazurin metabolic signal in A549 cells – cell-based, resazurin fluorescence, 24 h, PK04 Diversity Set, profiling panel (AID 1171); conditions: A549 viability, higher = more signal, called active from +8 up or from −8 down
# [10] = resazurin metabolic signal in HepG2 cells – cell-based, resazurin fluorescence, 24 h, PK04 Diversity Set, profiling panel (AID 1172); conditions: HepG2 viability, higher = more signal
# [11] = budding yeast growth changes without added modifier – OD600, strain BY4716, 24 h, basal condition, primary screen (AID 1173); conditions: S. cerevisiae BY4716 growth, OD600, 24 h; higher = more signal, called active from +8 up or from −8 down
# [12] = viability profiling in MM1S myeloma cells – cell-based, resazurin fluorescence, basal, 24 h, PK04 Diversity Set, profiling panel (AID 1174); conditions: higher = more signal, called active from +8 up or from −8 down
# [13] = molecular target: Dihydroorotate dehydrogenase (quinone), mitochondrial (Plasmodium falciparum (isolate 3D7)) (UniProt Q08210); assay: inhibition of P. falciparum DHODH – biochemical, C-terminal His tag, absorbance 600 nm, primary screen (AID 1175); conditions: PfDHODH enzyme, DCIP absorbance 600 nm; higher = more signal, called active from +8 up or from −8 down;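 also: recombinant parasite enzyme with a five histidine tag at its C terminus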
# Dihydroorotate dehydrogenase (quinone), mitochondrial (Plasmodium falciparum (isolate 3D7)), sequence (Q08210 whole entry, looked up): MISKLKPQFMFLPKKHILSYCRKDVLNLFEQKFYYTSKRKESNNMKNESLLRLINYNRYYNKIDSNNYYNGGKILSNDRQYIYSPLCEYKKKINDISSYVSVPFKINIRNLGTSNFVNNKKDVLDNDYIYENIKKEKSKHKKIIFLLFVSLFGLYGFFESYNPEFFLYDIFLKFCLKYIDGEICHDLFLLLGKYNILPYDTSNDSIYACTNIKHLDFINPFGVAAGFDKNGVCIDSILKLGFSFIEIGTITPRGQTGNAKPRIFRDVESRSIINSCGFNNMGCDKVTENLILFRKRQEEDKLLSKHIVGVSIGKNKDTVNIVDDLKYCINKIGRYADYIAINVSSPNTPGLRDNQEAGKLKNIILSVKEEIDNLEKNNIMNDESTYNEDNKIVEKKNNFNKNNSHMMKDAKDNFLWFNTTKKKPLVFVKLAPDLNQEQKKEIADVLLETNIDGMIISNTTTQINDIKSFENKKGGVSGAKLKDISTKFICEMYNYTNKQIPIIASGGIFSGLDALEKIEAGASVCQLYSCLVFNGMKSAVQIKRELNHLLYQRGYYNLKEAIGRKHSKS
# [14] = growth modulation of vineyard yeast isolate – strain RM11-1a, OD600, basal, 24 h, primary screen (AID 1177);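 also: cultures grown under basal conditions with no added stressor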; conditions: S. cerevisiae RM11-1a growth, OD600, 24 h; higher = more signal, called active from +8 up or from −8 down
# [15] = growth of efflux-deficient E. coli DRC39 – strain DRC39, OD650, 24 h, E. coli filamentation inducers, primary screen (AID 1178);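 also: growth measured as culture turbidity by optical density at 650 nm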; conditions: E. coli DRC39 acrAB, higher = more signal, called active from +8 up or from −8 down
# [16] = growth of efflux-deficient E. coli DRC39 – strain DRC39, OD650, 48 h, E. coli filamentation inducers, primary screen (AID 1179);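 also: screen aims at cell division blockers that make cells filament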; conditions: E. coli DRC39 delta-acrAB growth, higher = more signal, called active from +8 up or from −8 down
# [17] = viability profiling in RPMI8226 myeloma cells – cell-based, resazurin fluorescence, basal, 24 h, PK04 Diversity Set, profiling panel (AID 1180); conditions: higher = more signal;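 also: RPMI8826 multiple myeloma cell line at 5000 cells per well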
# [18] = molecular target: E3 ubiquitin-protein ligase XIAP (Homo sapiens) (UniProt P98170); assay: small molecules binding XIAP protein – biophysical, small-molecule microarray, fluorescence 635 nm, primary screen (AID 1181); conditions: higher = more signal;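 also: score merges 667 nm emission and signal to noise over triplicate slides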
# E3 ubiquitin-protein ligase XIAP (Homo sapiens), sequence (P98170 whole entry, looked up, the tested form may be a part): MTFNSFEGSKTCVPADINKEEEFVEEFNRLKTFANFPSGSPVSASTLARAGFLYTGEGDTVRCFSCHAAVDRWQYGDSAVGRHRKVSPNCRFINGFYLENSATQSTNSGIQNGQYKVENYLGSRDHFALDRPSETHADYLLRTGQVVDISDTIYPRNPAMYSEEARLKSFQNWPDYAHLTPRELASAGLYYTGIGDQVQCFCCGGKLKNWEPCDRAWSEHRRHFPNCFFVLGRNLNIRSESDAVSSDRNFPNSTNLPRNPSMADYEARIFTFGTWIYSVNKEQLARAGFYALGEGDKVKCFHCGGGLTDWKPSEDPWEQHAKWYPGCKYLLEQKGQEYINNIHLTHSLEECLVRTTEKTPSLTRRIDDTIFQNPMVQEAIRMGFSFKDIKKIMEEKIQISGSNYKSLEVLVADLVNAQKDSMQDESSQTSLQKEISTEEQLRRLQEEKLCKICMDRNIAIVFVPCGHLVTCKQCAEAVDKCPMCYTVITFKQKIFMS
# [19] = test system: XIP peptide (Xip251-270) binding; assay: XIP fragment 251-270 binding compounds – biochemical, small-molecule microarray, fluorescence 635/667 nm, 0.1 µg/mL protein, primary screen (AID 1182); conditions: fluorescent protein binding, 635 nm, higher = more signal, called active from +8 up or from −8 down
# XIP peptide (Xip251-270) = assay: compounds binding XIP fragment 251-270 – biochemical, small-molecule microarray, fluorescence 635/667 nm, 0.5 µg/mL protein, primary screen (AID 1183); conditions: fluorescence 635 nm, higher = more signal
smiles,measurement,setting,value
O=C(NCc1ccccc1)[C@@H]1c2ccccc2C(=O)N(Cc2ccccc2Cl)[C@H]1c1ccc(CO)cc1,z-score,[1],1.23
same,z-score,[2],-0.005
same,z-score,[3],0.138
same,z-score,[4],-0.256
same,z-score,[5],1.99
same,z-score,[6],-0.0174 (inactive)
same,z-score,[7],-0.939
same,z-score,[8],-0.0877
same,z-score,[9],1.39 (inactive)
same,z-score,[10],0.714
same,z-score,[11],-1.18 (inactive)
same,z-score,[12],0.687 (inactive)
same,composite z-score,[13],-1.17 (inactive)
same,z-score,[14],-1.44 (inactive)
same,z-score,[15],0.392 (inactive)
same,z-score,[16],0.123 (inactive)
same,z-score,[17],1.63
same,composite z-score,[18],0.0115
same,composite z-score,[19],0.188 (inactive)
same,composite z-score,XIP peptide (Xip251-270),0.819
CC(C)(C)OC(=O)CC[C@]1(C(=O)NCc2ccccc2)N=C(c2ccc(OCCCO)cc2)O[C@H]1c1ccccc1N=[N+]=[N-],z-score,[1],2.99
same,z-score,[2],-0.957
same,z-score,[3],-0.369
same,z-score,[4],-1.52
same,z-score,[5],2.24
same,z-score,[6],2.6 (inactive)
same,z-score,[7],-0.578
same,z-score,[8],-0.669
same,z-score,[9],-0.413 (inactive)
same,z-score,[10],0.384
same,z-score,[11],0 (inactive)
same,z-score,[12],-0.439 (inactive)
same,composite z-score,[13],1.18 (inactive)
same,z-score,[14],0.892 (inactive)
same,z-score,[15],3.14 (inactive)
same,z-score,[16],1.08 (inactive)
same,z-score,[17],-0.2
same,composite z-score,[18],-0.0095
same,composite z-score,[19],0.735 (inactive)
same,composite z-score,XIP peptide (Xip251-270),0.725
Cc1ccc(S[C@]2(C(=O)NCC(C)C)CC(=O)N(C(C)C)[C@@H]2c2ccc(CO)cc2)cc1,z-score,[1],2.25
same,z-score,[2],-1.49
same,z-score,[3],0.623
same,z-score,[4],-0.954
same,z-score,[5],0.34
same,z-score,[6],-0.446 (inactive)
same,z-score,[7],0.134
same,z-score,[8],0.381
same,z-score,[9],0.443 (inactive)
same,z-score,[10],-0.784
same,z-score,[11],0.225 (inactive)
same,z-score,[12],1.13 (inactive)
same,composite z-score,[13],-0.052 (inactive)
same,z-score,[14],-1.24 (inactive)
same,z-score,[15],1.49 (inactive)
same,z-score,[16],0.719 (inactive)
same,z-score,[17],0.687
same,composite z-score,[18],-0.0481
same,composite z-score,[19],-0.467 (inactive)
same,composite z-score,XIP peptide (Xip251-270),-0.284
O=C(O)[C@H]1C[C@H]2C(=O)N[C@@H](Cc3ccccc3)C(=O)N2[C@H]1c1ccc(O)cc1,z-score,[1],0.691
same,z-score,[2],-0.142
same,z-score,[3],0.41
same,z-score,[4],0.0405
same,z-score,[5],1.29
same,z-score,[6],-0.176 (inactive)
same,z-score,[7],-0.865
same,z-score,[8],-0.269
same,z-score,[9],0.715 (inactive)
same,z-score,[10],0.833
same,z-score,[11],-0.145 (inactive)
same,z-score,[12],0.635 (inactive)
same,composite z-score,[13],-0.426 (inactive)
same,z-score,[14],-0.44 (inactive)
same,z-score,[15],0.431 (inactive)
same,z-score,[16],0.361 (inactive)
same,z-score,[17],1.04
same,composite z-score,[18],0.117
same,composite z-score,[19],0.3 (inactive)
same,composite z-score,XIP peptide (Xip251-270),0.923
COc1ccc([Si](C)(C)[C@@H]2[C@@H](CCn3cc(CCO)nn3)O[C@]3(C(=O)N(Cc4ccc(N5C(=O)c6cccc7cccc5c67)cc4)c4ccccc43)[C@H]2C)cc1,z-score,[1],1.91
same,z-score,[2],-4.48
same,z-score,[3],-2.68
same,z-score,[4],-4.34
same,z-score,[5],1.75
same,z-score,[6],2.83 (inactive)
same,z-score,[7],-1.04
same,z-score,[8],-1.78
same,z-score,[9],-2.38 (inactive)
same,z-score,[10],-1.3
same,z-score,[11],-0.456 (inactive)
same,z-score,[12],-5.44 (inactive)
same,composite z-score,[13],0.0498 (inactive)
same,z-score,[14],0.643 (inactive)
same,z-score,[15],2.2 (inactive)
same,z-score,[16],1.02 (inactive)
same,z-score,[17],-4.14
same,composite z-score,[18],0.0159
same,composite z-score,[19],0.437 (inactive)
same,composite z-score,XIP peptide (Xip251-270),0.739
C=C(/C(=C/C[C@H](OC(C)=O)c1cccc(OCCO)c1)c1cc(C(=O)OC)ccc1OC)C(C)C,z-score,[1],0.911
same,z-score,[2],0.454
same,z-score,[3],-0.181
same,z-score,[4],0.587
same,z-score,[5],1.66
same,z-score,[6],1.91 (inactive)
same,z-score,[7],0.00485
same,z-score,[8],0.343
same,z-score,[9],3.57 (inactive)
same,z-score,[10],1.97
same,z-score,[11],-1.63 (inactive)
same,z-score,[12],1.92 (inactive)
same,composite z-score,[13],-0.569 (inactive)
same,z-score,[14],-1.29 (inactive)
same,z-score,[15],2.48 (inactive)
same,z-score,[16],1.67 (inactive)
same,z-score,[17],1.87
same,composite z-score,[18],0.0479
same,composite z-score,[19],-0.139 (inactive)
same,composite z-score,XIP peptide (Xip251-270),-0.595
CCCCC(=C=CC[C@@H](O)c1ccc(OCCO)cc1)C[C@@H](O)c1cc(Cl)cc(Cl)c1O,z-score,[1],1.37
same,z-score,[2],0.652
same,z-score,[3],-3.38
same,z-score,[4],-3.4
same,z-score,[5],-0.376
same,z-score,[6],1.43 (inactive)
same,z-score,[7],-0.0474
same,z-score,[8],0.781
same,z-score,[9],2.58 (inactive)
same,z-score,[10],2.12
same,z-score,[11],-5.94 (inactive)
same,z-score,[12],0.199 (inactive)
same,composite z-score,[13],-2.43 (inactive)
same,z-score,[14],-3.1 (inactive)
same,z-score,[15],3.34 (inactive)
same,z-score,[16],2.27 (inactive)
same,z-score,[17],0.285
same,composite z-score,[18],0.0394
same,composite z-score,[19],0.925 (inactive)
same,composite z-score,XIP peptide (Xip251-270),0.365
CCCNC(=O)[C@@H]1c2ccccc2C(=O)N(Cc2cc(C(F)(F)F)cc(C(F)(F)F)c2)[C@H]1c1ccc(CO)cc1,z-score,[1],1.6
same,z-score,[2],0.174
same,z-score,[3],-0.298
same,z-score,[4],-1
same,z-score,[5],1.4
same,z-score,[6],-0.652 (inactive)
same,z-score,[7],0.188
same,z-score,[8],1.01
same,z-score,[9],0.741 (inactive)
same,z-score,[10],0.397
same,z-score,[11],-0.367 (inactive)
same,z-score,[12],1.52 (inactive)
same,composite z-score,[13],0.754 (inactive)
same,z-score,[14],0.288 (inactive)
same,z-score,[15],1.06 (inactive)
same,z-score,[16],-0.625 (inactive)
same,z-score,[17],1.63
same,composite z-score,[18],-0.374
same,composite z-score,[19],0.133 (inactive)
same,composite z-score,XIP peptide (Xip251-270),0.219
CC(C)(C)OC(=O)CC[C@]1(C(=O)NCc2ccccc2)COC(c2ccc(OCCCO)cc2)=N1,z-score,[1],0.978
same,z-score,[2],-0.346
same,z-score,[3],0.614
same,z-score,[4],0.554
same,z-score,[5],-0.0474
same,z-score,[6],0.186 (inactive)
same,z-score,[7],-0.291
same,z-score,[8],0.931
same,z-score,[9],1.72 (inactive)
same,z-score,[10],0.931
same,z-score,[11],-1.67 (inactive)
same,z-score,[12],1.65 (inactive)
same,composite z-score,[13],-1.28 (inactive)
same,z-score,[14],-1.23 (inactive)
same,z-score,[15],1.38 (inactive)
same,z-score,[16],0.233 (inactive)
same,z-score,[17],1.57
same,composite z-score,[18],0.141
same,composite z-score,[19],1.45 (inactive)
same,composite z-score,XIP peptide (Xip251-270),0.0144
